# According to PubChem BioAssay (NCATS):
# Results filed as inconclusive are left out. Activity calls are given as the source filed them. Calls follow the shape of the dose curve; as a rule, active = well fitted cell-killing curve with a large enough effect; inconclusive = small, poorly fitted or top-dose-only effect, or effect the other way; inactive = no such curve, though single readings can be large or run the other way.
# Assay: Quantitative High-Throughput drug screen in 47 multiple myeloma cell lines against the NCATS MIPE library collection: OCIMY1_PLB cell viability assay (AID 1918979); also: nearly all actives have a fitted effect of over 35% in size
# Settings: OCI-MY1 myeloma viability, CellTiter-Glo ATP, 48 h; series mostly up to 45.8 µM; viability: at the top concentration
# Outline: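 ATP-based CellTiter-Glo luminescence after 48 h drug exposure (37 °C, 5% CO2) of 500 myeloma cells per well. DMSO-only wells set 100% viability, media-only wells 0%; MIPE 4.0 library added by pin tool.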
# Potency is read from the fitted curve at half-maximal effect.
SMILES,viability,Potency
C[C@H]([C@H](O)CCC(C)(C)O)[C@H]1CC[C@@]2(O)C3=CC(=O)[C@@H]4C[C@@H](O)[C@@H](O)C[C@]4(C)[C@@H]3CC[C@]12C,119% (inactive),–
C1=C2CCCN[C@H]2[C@@H]2C[C@H]1[C@@H]1CCCCN1C2,95.9% (inactive),–
CC(=Cc1csc(C)n1)[C@@H]1C[C@H]2O[C@@H]2CCC[C@H](C)[C@@H](O)[C@@H](C)C(=O)C(C)(C)[C@@H](O)CC(=O)O1,63.8% (inactive),–
Clc1ccccc1C(c1ccccc1)(c1ccccc1)n1cccn1,94.4% (inactive),–
C[C@@H]1CC[C@H]2[C@@H](C)C(=O)O[C@@H]3O[C@@]4(C)CC[C@H]1[C@]32OO4,104% (inactive),–
CO[C@H]1CCC(O[C@H]2C[C@H]([C@]3(C)CC[C@]4(C[C@H](O)[C@@H](C)[C@@H]([C@@H](C)C=C(C)C(=O)[C@H](C)C[C@H](C)C(=O)O)O4)O3)O[C@]3(O[C@@H]([C@H]4O[C@@](O)(CO)[C@H](C)C[C@H]4C)C[C@H]3C)[C@H]2C)O[C@H]1C (stereo partly drawn),–,5260 nM (active)
COC1=CC(C)=C[C@@H](C)[C@@H](O)[C@@H](C)CC(C)=CC=C[C@H](OC)[C@H]([C@@H](C)[C@@H](O)[C@H](C)[C@@]2(O)C[C@@H](O)[C@H](C)[C@@H](C(C)C)O2)OC1=O,–,3.7 nM (active)
O=c1[nH]c2ccc(Cl)cc2c(N[C@@H]2CN3CCC2CC3)c1-c1nc2ccccc2[nH]1,–,4690 nM (active)
CC(C)(C)[C@]1(O)C[C@@H]2OC(=O)C[C@@]23C(=O)O[C@@H]2OC(=O)[C@H](O)C213 (stereo partly drawn),84% (inactive),–
COc1ccc(N(C(=O)Oc2c(C)cccc2C)c2ccnc(Nc3ccc(N4CCN(C)CC4)cc3)n2)c(OC)c1,95.6% (inactive),–
C[C@@H]1[C@H](O)[C@@H](C)C=CC=CCCC=CC=CC=CC=C[C@H](O[C@H]2O[C@@H](C)[C@H](O)[C@@H](N)[C@@H]2O)CC2O[C@](O)(C[C@@H](O)[C@H](O)CC[C@@H](O)C[C@@H](O)C[C@@H](O)CC(=O)O[C@H]1C)C[C@H](O)[C@H]2C(=O)O,112% (inactive),–
C[C@]12COC(=O)C[C@@H]1CC[C@@H]1[C@H]2CC[C@@]2(C)[C@H]1CC[C@]2(C)O,122% (inactive),–
C=C[C@@H]1CN2CCC1C[C@@H]2[C@@H](O)c1ccnc2ccccc12 (stereo partly drawn),96.2% (inactive),–
C[C@H]1CCCC=CC2C[C@H](O)C[C@@H]2[C@H](O)C=CC(=O)O1 (stereo partly drawn),5.35% (inactive),–
CC1=C(O)C(=O)C=C2C1=CC=C1[C@@]2(C)CC[C@@]2(C)[C@@H]3C[C@](C)(C(=O)O)CC[C@]3(C)CC[C@]12C,–,833 nM (active)
CCN1CCN(C(=O)Cc2ccc(Nc3ncc(F)c(Nc4ccc(C(=O)Nc5ccccc5Cl)cc4)n3)cc2)CC1,–,7430 nM (active)
O=S(=O)(F)Cc1ccccc1,124% (inactive),–
CC(C)[C@]12O[C@@H]1[C@@H]1O[C@]13[C@]1(O[C@H]1C[C@@H]1C4=C(CC[C@@]13C)C(=O)OC4)[C@H]2O,4.33% (inactive),–
O=c1[nH]c2ccccc2n1C1CCN(Cc2ccc(-c3[nH]c4cc5ncnc5cc4nc3-c3ccccc3)cc2)CC1,–,18700 nM (active)

SMILES,viability,Potency
CCCC[N+]1(C)[C@H]2CC(OC(=O)[C@H](CO)c3ccccc3)C[C@H]1[C@H]1O[C@H]12 (stereo partly drawn),108% (inactive),–
O=C(Nc1ccncc1)C(=O)c1cn(Cc2ccc(Cl)cc2)c2ccccc12,–,118 nM (active)
CSCC[C@@H](NC(=O)[C@@H](Cc1ccccc1)NC(=O)CNC(=O)CNC(=O)[C@@H](N)Cc1ccc(O)cc1)C(=O)O,111% (inactive),–
COCC1(CO)C(=O)C2CCN1CC2 (stereo not drawn),–,2090 nM (active)
c1ccc2c(CN3CCNCC3)cccc2c1,130% (inactive),–
C=C[C@@H]1CN2CCC1C[C@H]2[C@H](O)c1ccnc2ccccc12 (stereo partly drawn),93.6% (inactive),–
CCc1c(C(=O)C(N)=O)c2c(OCC(=O)O)cccc2n1Cc1ccccc1,107% (inactive),–
C=CCON=C(C[C@H]1O[C@@H]2O[C@]3(C)CC[C@@H]4[C@H](C)CC[C@@H]([C@H]1C)[C@@]24OO3)[C@H]1O[C@@H]2O[C@]3(C)CC[C@H]4[C@H](C)CC[C@@H]([C@@H]1C)[C@@]24OO3,–,187 nM (active)
COc1ccc2c(c[n+](C)c3c4cc5c(cc4ccc23)OCO5)c1OC,–,7430 nM (active)
COc1cccc2c1[C@]13CCN(CC4CC4)[C@H](C2)[C@]1(OC)CCC(=O)C3,106% (inactive),–
Cc1[nH]nc2ccc(-c3cncc(OC[C@@H](N)Cc4c[nH]c5ccccc45)c3)cc12,–,1870 nM (active)
CC(C)(O)C=CC(=O)[C@](C)(O)[C@H]1[C@H](O)C[C@]2(C)[C@@H]3CC=C4[C@@H](C=C(O)C(=O)C4(C)C)[C@]3(C)C(=O)C[C@@]12C,–,105 nM (active)
CC[C@@H]1[C@@H](C)O[C@@](O)([C@@H](C)[C@H](O)[C@H](C)[C@H]2OC(=O)C=CC=C[C@@H](C)[C@@H]([C@@H](C)[C@@H](O)[C@H](C)[C@@]3(O)C[C@H](O[C@H]4C[C@H](O)[C@H](O)[C@H](C)O4)[C@H](CC)[C@@H](C)O3)OC(=O)C=CC=C[C@@H]2C)C[C@H]1O[C@H]1C[C@H](O)[C@H](O)[C@H](C)O1,–,833 nM (active)
CC[C@@]1(O)C(=O)OCc2c1cc1n(c2=O)Cc2cc3ccccc3nc2-1,–,418 nM (active)
CCOC(=O)Nc1ccc(NCc2ccc(F)cc2)cc1N,111% (inactive),–
CN1CCN(c2ccc([N+](=O)[O-])c3no[n+]([O-])c23)CC1,–,26400 nM (active)
CCNC(=O)C[C@@H]1N=C(c2ccc(Cl)cc2)c2cc(OC)ccc2-n2c(C)nnc21,–,1050 nM (active)
C[C@@H]1O[C@@H](O[C@@H]2C=C3CC[C@@H]4[C@@H](CC[C@]5(C)[C@H](c6ccc(=O)oc6)CC[C@@]45O)[C@@]3(C)CC2)[C@H](O)[C@H](O)[C@H]1O,–,16.6 nM (active)
CC=C(C)C(=O)O[C@H]1C(C)=C2[C@@H]3OC(=O)[C@@](C)(O)[C@@]3(O)[C@@H](OC(=O)CCC)C[C@](C)(OC(C)=O)[C@@H]2[C@@H]1OC(=O)CCCCCCC,–,105 nM (active)
